Among the targets are RELARELA (p65 homodimer) (Homo sapiens, UniProt Q04206 1-307); p50p50 homodimer (Homo sapiens, UniProt P19838 7-356); RELB subunit;p50 subunit (Homo sapiens;Homo sapiens, UniProt Q01201;P19838 120-401;7-356).
What all share (experiment): protein binding microarray; high values mean tight binding
Common to all, as to settings: dsDNA, one strand shown

The target of another test is T1, p52p52 homodimer (Homo sapiens, UniProt Q00653 4-332).
T1 sequence: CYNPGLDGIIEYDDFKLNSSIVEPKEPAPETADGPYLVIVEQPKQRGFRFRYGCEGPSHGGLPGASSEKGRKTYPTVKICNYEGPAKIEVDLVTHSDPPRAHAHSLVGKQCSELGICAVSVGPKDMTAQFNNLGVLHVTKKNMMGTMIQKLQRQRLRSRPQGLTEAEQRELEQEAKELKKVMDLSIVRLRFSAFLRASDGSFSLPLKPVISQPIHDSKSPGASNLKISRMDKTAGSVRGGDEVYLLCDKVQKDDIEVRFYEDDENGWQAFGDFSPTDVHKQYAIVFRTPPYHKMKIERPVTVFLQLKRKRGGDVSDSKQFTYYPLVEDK

The target of test [1] is RELA (p65) subunit of heterodimer;p50 subunit (Homo sapiens;Homo sapiens, UniProt Q04206;P19838 1-307;7-356).
The target in test [2] is RELA (p65) subunit of heterodimer;p52 subunit (Homo sapiens;Homo sapiens, UniProt Q04206;Q00653 1-307;4-332).
For the next test, the target named is T2, RELB subunit;p52 subunit (Homo sapiens;Homo sapiens, UniProt Q01201;Q00653 120-401;4-332).
T2 sequence 1: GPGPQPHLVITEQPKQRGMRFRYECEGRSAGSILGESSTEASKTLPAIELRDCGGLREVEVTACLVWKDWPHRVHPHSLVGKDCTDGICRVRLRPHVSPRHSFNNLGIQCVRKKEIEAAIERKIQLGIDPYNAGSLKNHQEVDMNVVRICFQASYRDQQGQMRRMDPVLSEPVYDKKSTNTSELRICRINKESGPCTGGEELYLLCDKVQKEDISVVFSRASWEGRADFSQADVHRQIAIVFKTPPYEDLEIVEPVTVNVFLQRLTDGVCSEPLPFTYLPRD
T2 sequence 2: T1 sequence

In test [3] the target is C-Rel subunit;p50 subunit (Homo sapiens;Homo sapiens, UniProt Q04864;P19838 1-285;7-356).
Test [4] addresses T3, C-Rel subunit;p52 subunit (Homo sapiens;Homo sapiens, UniProt Q04864;Q00653 1-285;4-332).
T3 sequence 1: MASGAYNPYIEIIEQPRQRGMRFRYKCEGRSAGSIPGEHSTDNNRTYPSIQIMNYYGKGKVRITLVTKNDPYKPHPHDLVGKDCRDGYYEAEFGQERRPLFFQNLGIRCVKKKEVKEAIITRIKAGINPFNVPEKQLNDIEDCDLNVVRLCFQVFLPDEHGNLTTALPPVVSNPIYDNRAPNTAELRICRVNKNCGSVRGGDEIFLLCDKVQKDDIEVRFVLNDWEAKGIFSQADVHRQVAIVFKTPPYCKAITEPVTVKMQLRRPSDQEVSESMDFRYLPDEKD
T3 sequence 2: T1 sequence

p50p50 homodimer, sequence (P19838 7-356): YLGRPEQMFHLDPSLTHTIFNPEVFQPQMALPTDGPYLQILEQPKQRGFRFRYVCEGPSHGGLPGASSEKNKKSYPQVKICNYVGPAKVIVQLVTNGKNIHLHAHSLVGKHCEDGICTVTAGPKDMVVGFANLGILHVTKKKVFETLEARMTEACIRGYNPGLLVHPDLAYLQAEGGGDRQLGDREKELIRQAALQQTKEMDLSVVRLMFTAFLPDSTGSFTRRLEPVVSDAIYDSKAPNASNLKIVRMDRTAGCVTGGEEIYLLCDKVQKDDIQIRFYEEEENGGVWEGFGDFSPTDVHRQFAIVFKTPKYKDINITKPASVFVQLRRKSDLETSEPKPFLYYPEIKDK
RELA (p65) subunit of heterodimer;p50 subunit, sequence (Q04206 1-307, chain 1 of 2): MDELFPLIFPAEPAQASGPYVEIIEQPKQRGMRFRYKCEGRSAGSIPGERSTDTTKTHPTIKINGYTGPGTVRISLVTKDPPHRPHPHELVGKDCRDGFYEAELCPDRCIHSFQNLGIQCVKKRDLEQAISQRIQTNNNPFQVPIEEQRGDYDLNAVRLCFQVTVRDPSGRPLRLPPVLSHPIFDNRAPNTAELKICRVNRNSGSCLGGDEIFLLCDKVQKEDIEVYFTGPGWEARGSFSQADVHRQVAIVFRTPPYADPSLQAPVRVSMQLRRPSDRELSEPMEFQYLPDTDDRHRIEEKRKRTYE
RELA (p65) subunit of heterodimer;p50 subunit, sequence (P19838 7-356, chain 2 of 2): as the sequence (P19838 7-356) above
RELARELA (p65 homodimer), sequence (Q04206 1-307): as the sequence (Q04206 1-307, chain 1 of 2) above

As to CGGAAAACCCC, the binding signal with RELARELA (p65 homodimer) was found to be 3.69 z-score; with p50p50 homodimer it was 1.19 z-score; with p52p52 homodimer, 2.57 z-score; in test [1], 2.32 z-score; in test [2], 2.28 z-score; in the test with RELB subunit;p50 subunit it was 1.23 z-score. Moreover, the binding signal was determined as 2.18 z-score with RELB subunit;p52 subunit, 2.07 z-score in test [3] and 3.23 z-score in test [4].
In the case of GAGTTGGCCCT, the binding signal in the test with RELARELA (p65 homodimer) is -0.84 z-score; with p50p50 homodimer, -1.24 z-score; in the test with p52p52 homodimer it was -0.495 z-score; in test [1] it was -0.546 z-score; in [2], -0.734 z-score; with RELB subunit;p50 subunit, -0.243 z-score. Also, the binding signal with RELB subunit;p52 subunit is -0.397 z-score; in test [3] it was -0.778 z-score; in test [4], -0.623 z-score.
For CAATTCCTCCT, the binding signal with RELARELA (p65 homodimer) is 0.0653 z-score; with p50p50 homodimer it was -1.06 z-score; with p52p52 homodimer, -0.655 z-score; in test [1], -0.688 z-score; in [2], -0.609 z-score; with RELB subunit;p50 subunit, -0.871 z-score. Further, the results for the binding signal (with RELB subunit;p52 subunit; in test [3]; in test [4]) were -0.932 z-score, -0.776 z-score and -0.597 z-score, respectively.
As to CGAAAGGCCCT, the binding signal with RELARELA (p65 homodimer) was -0.835 z-score; with p50p50 homodimer, -0.751 z-score; with p52p52 homodimer, -0.447 z-score; in [1] it was -0.366 z-score; in [2], -0.217 z-score; with RELB subunit;p50 subunit, -0.417 z-score. The binding signal with RELB subunit;p52 subunit was -0.6 z-score; in [3] it was -0.822 z-score; in test [4] it was -0.62 z-score.
In the case of CAAAGTACCCC, the binding signal with RELARELA (p65 homodimer) is 0.144 z-score; with p50p50 homodimer, 0.83 z-score; with p52p52 homodimer, 0.509 z-score; in test [1], 0.648 z-score; in test [2], 0.795 z-score; with RELB subunit;p50 subunit, 1.07 z-score. Moreover, the binding signal in the test with RELB subunit;p52 subunit was found to be 1.19 z-score; in [3], 0.721 z-score; in test [4] it was 0.588 z-score.
As to CAGGAAACCCC, the binding signal with RELARELA (p65 homodimer) worked out at 2.37 z-score; with p50p50 homodimer it was 1.03 z-score; with p52p52 homodimer it was 1.38 z-score; in [1] it was 1.38 z-score; in test [2] it was 1.31 z-score; with RELB subunit;p50 subunit, 0.925 z-score. Moreover, the binding signal with RELB subunit;p52 subunit came to 1.39 z-score; in [3], 1.04 z-score; in test [4] it was 1.76 z-score.
On to AGAAAAGCCCC, for which the binding signal with RELARELA (p65 homodimer) is 1.13 z-score; with p50p50 homodimer, 0.938 z-score; in the test with p52p52 homodimer, 2.07 z-score; in test [1], 1.57 z-score; in [2], 1.76 z-score; with RELB subunit;p50 subunit it was 1.77 z-score. In addition, the values for the binding signal (with RELB subunit;p52 subunit; in test [3]; in test [4]) were 1.57 z-score, 0.96 z-score and 1.65 z-score, respectively.
Take AAGTTTCTCCC: the binding signal was 0.793 z-score with RELARELA (p65 homodimer); 0.601 z-score in the test with p50p50 homodimer; 0.198 z-score with p52p52 homodimer; 0.383 z-score in [1]; 0.17 z-score in test [2]; 0.576 z-score in the test with RELB subunit;p50 subunit. Besides, the binding signal with RELB subunit;p52 subunit was determined as 0.357 z-score; in [3] it was 0.423 z-score; in test [4] it was 0.189 z-score.
For GAATGCCTCCT, the binding signal is -0.0578 z-score in the test with RELARELA (p65 homodimer); -1.27 z-score in the test with p50p50 homodimer; -0.691 z-score with p52p52 homodimer; -0.691 z-score in test [1]; -0.961 z-score in [2]; -1.06 z-score with RELB subunit;p50 subunit. In addition, the binding signal is -1.25 z-score with RELB subunit;p52 subunit, -1.51 z-score in test [3] and -0.845 z-score in test [4].
For the sequence GGGAAAGCCCC, the binding signal with RELARELA (p65 homodimer) is 3.52 z-score; with p50p50 homodimer, 1.48 z-score; with p52p52 homodimer, 3.39 z-score; in [1], 3.02 z-score; in [2] it was 3.27 z-score; with RELB subunit;p50 subunit, 3.3 z-score. Further, the results for the binding signal (with RELB subunit;p52 subunit; in test [3]; in test [4]) were 2.95 z-score, 2.45 z-score and 3.53 z-score, respectively.
Consider CGAAGCGCCCC, for which the binding signal in the test with RELARELA (p65 homodimer) is -0.596 z-score; in the test with p50p50 homodimer, -0.188 z-score; with p52p52 homodimer it was -0.173 z-score; in [1], -0.171 z-score; in [2] it was -0.0511 z-score; with RELB subunit;p50 subunit, 0.0336 z-score. Also, the binding signal with RELB subunit;p52 subunit was 0.263 z-score; in test [3], -0.144 z-score; in test [4] it was 0.0513 z-score.
In the case of GAGGGCACCCT, the binding signal with RELARELA (p65 homodimer) is -0.976 z-score; in the test with p50p50 homodimer it was -1.27 z-score; in the test with p52p52 homodimer, -0.651 z-score; in test [1], -0.906 z-score; in test [2], -0.74 z-score; with RELB subunit;p50 subunit it was -0.75 z-score. Also, the values for the binding signal (in the test with RELB subunit;p52 subunit; in test [3]; in [4]) were -0.795 z-score, -1.04 z-score and -0.757 z-score, respectively.
Regarding CGAGGCATCCC, the binding signal with RELARELA (p65 homodimer) is -0.716 z-score; in the test with p50p50 homodimer, -1.34 z-score; with p52p52 homodimer it was -0.635 z-score; in test [1] it was -1.05 z-score; in test [2], -0.831 z-score; in the test with RELB subunit;p50 subunit it was -0.973 z-score. Besides, the results for the binding signal (in the test with RELB subunit;p52 subunit; in [3]; in test [4]) were -0.906 z-score, -1.02 z-score and -0.807 z-score, respectively.
For GGATGCGTCCT, the binding signal with RELARELA (p65 homodimer) is 0.00389 z-score; in the test with p50p50 homodimer, -1.17 z-score; with p52p52 homodimer, -0.665 z-score; in test [1] it was -1.04 z-score; in test [2], -0.853 z-score; with RELB subunit;p50 subunit it was -1.18 z-score. Besides, the binding signal with RELB subunit;p52 subunit is -0.816 z-score; in test [3], -1.72 z-score; in test [4] it was -0.907 z-score.
In the case of AAATTGTCCCT, the binding signal was found to be 0.833 z-score in the test with RELARELA (p65 homodimer); 1.43 z-score with p50p50 homodimer; 1.92 z-score with p52p52 homodimer; 1.28 z-score in test [1]; 1.26 z-score in test [2]; 1.61 z-score with RELB subunit;p50 subunit. Besides, the binding signal with RELB subunit;p52 subunit is 1.7 z-score; in test [3], 1.14 z-score; in test [4], 1.11 z-score.

These data come from paper PMC3218832.
